Experimental data from PubChem BioAssay AID493004 (Broad Institute, 2010).
Hit rate of the full screen: of about 2,300 compounds, fewer than 10 were called active.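 The calls were made as follows: active = Signal drops as the depositor expects, and the fitted half-maximal dose is no more than ten times the top valid tested dose; inconclusive = Poor fit, or a flat curve whose signal drops by 30% to 70%; inactive = the rest.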 These entries were drawn from the full list.

Experiment: growth restoration of Mot1-301 yeast on galactose, dose response, SUMO pathway inhibitor project, whole organism, S. cerevisiae, ATP luminescence, cherry-picked samples (AID 493004);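 also: more negative values mean stronger growth rescue toward the control strain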
Details: S. cerevisiae Mot1-301 galactose growth, 24 h, -100 = growth of slx-deleted rescue strain; series mostly up to 42 µM; growth activity, percent: at the top concentration

Growth activity, percent, inactive:
CCOCCCNCc1ccc(OCc2ccc(F)cc2)c(OC)c1 0.161%, COc1cccc(CN(C)CC2CCCN(CCc3ccc(Cl)cc3)C2)c1OC (stereo not drawn) -0.0976%, COc1cccc(OC)c1C(=O)Nc1ccc2c(c1)n(C)c(=O)n2C 1.14%, COC(=O)/C=C\C(=O)Nc1cccc([N+](=O)[O-])c1 -2.9%, CC(C)Cc1nc(N2CCOCC2)c(C#N)c2c1CCC2 0.844%, COc1ccc(-c2[nH]nc3c2C(c2ccncc2)C(C#N)=C(N)O3)cc1 (stereo not drawn) -0.099%, COc1cc(CN2CCNC(=O)C2CC(=O)NCCc2ncccc2C)cc(OC)c1 (stereo not drawn) 0.3%, CC(C)CCNC(=O)Cn1c(=O)oc2cc(S(=O)(=O)N3CC(C)CC(C)C3)ccc21 (stereo not drawn) -0.44%, CCc1cc2c(=O)c(-c3ccc(F)cc3)c(C(F)(F)F)oc2cc1OCC(=O)O 0.415%, CCc1c(C)nc(N2CCN(Cc3ccccc3)CC2)[nH]c1=O -0.238%, Cc1cc(C)c(OCC(=O)N/N=C/c2ccco2)c(C)c1 -0.545%, CC1=NC2(CCCc3c2no[n+]3[O-])N(O)C1(C)C (stereo not drawn) 0.0904%, CCCCC(=O)N/N=C(\C)CC(=O)Nc1cc(Cl)ccc1OC -0.644%, CC(NC(=O)c1ccc(Cl)cc1)C(=O)N1CCCCC1 (stereo not drawn) 0.715%, CCc1ccccc1NC1c2ccccc2C(=O)N1c1cccnc1 (stereo not drawn) 0.194%, COc1ccccc1N1CCN(C(=O)C(=O)N/N=C/c2ccccc2F)CC1 0.325%, N#CC1=C(N)OC2=C(C(=O)CCC2)C1C1CC=CCC1 (stereo not drawn) 0.0415%, Cc1cc(C)c2nc(-c3cccnc3)cc(C(=O)Nc3ccc(S(=O)(=O)Nc4onc(C)c4C)cc3)c2c1 0.255%, CSc1nc2ccc(NC(=O)c3c(F)cccc3F)cc2s1 -0.719%, COc1ccccc1/C=C/C(=O)NC(=S)N1CCOCC1 0.614%, CCCCNC(=O)c1ccccc1NC(=O)C1=C(C)OCCS1 0.151%, C=CCC(NCCCO)c1cccc(OC)c1OC (stereo not drawn) 0.152%, O=C(OC1CCOC1=O)c1cccc(S(=O)(=O)Nc2ccc(F)cc2)c1 (stereo not drawn) 0.0867%, CCOC(=O)C1(Cc2cccc(OC)c2)CCCN(S(=O)(=O)c2cccnc2)C1 (stereo not drawn) -0.256%, Cc1ccc(S(=O)(=O)N2[C@@H](c3ccc(Br)cc3)C(C(=O)O)=C[C@H]2CC2CCCC2)cc1 0.199%, CCN(CC)C(=O)CSC(Nc1cccc(F)c1)=C(C#N)C#N -0.267%, Cc1ccc(NC(=O)Nc2cccc(C(F)(F)F)c2)nc1 -0.7%, O=C(NCC(=O)N(c1ccccc1)C(C(=O)NCC1CCCO1)c1ccccc1)c1cccs1 (stereo not drawn) 0.303%, O=C(CSCc1ccc(Cl)cc1)N1CCCCC1 0.62%, O=C1CC(c2ccccc2)C(=O)N1c1cccc(O)c1 (stereo not drawn) 0.541%, Cc1nn(CCOc2ccccc2)c(=O)n1-c1ccccc1F 0.758%, Oc1c(Cl)cc(Cl)c(Cl)c1Cc1c(O)c(Cl)cc(Cl)c1Cl -3.98%, CC(Oc1ccccc1[N+](=O)[O-])C(=O)N/N=C/c1ccoc1 (stereo not drawn) 0.0127%
